Screening data (PubChem)
Ba CapD inh – CapD enzyme inhibition | purified CapD enzyme, fluorescence intensity read-out; active compounds read low | z-score (concentration not given with the values) | 0.23% of 140,000 active; in the data active = z-score mostly below about -2.9, no sharp cut-off; inactive = mostly above about -1.9
Hits are given with their value; . = inactive. The entries come from a sample that favours hits as a whole.

SMILES	Ba CapD inh
Cc1nccc2[nH]c(=O)c(C(=O)NCCc3ccc(Cl)cc3)cc12	.
COC(=O)/C=C1/NCC(OC(=O)c2ccc(C(C)(C)C)cc2)CNC1=O (configuration not stated)	.
Cc1cc(NS(=O)(=O)c2ccc(N=Cc3ccccc3O)cc2)no1	.
O=C1c2ccccc2CC(=O)c2sccc21	-6.8
C=CCN1C(=O)/C(=C2\SC(=S)N(C3CCS(=O)(=O)C3)C2=O)c2cc(Br)ccc21 (configuration not stated)	.
CC(C)c1nc2ccc(Cl)cc2c2c1C(=O)N(NC(=O)c1ccco1)C2=O	.
Nc1nnc(SCC(=O)NCCCCCCNC(=O)CSc2nnc(N)s2)s1	.
CC(=O)Oc1ccccc1N(C(C)=O)S(=O)(=O)c1ccc(C)cc1	.
CCc1ccc(NS(=O)(=O)c2ccc3[nH]cc(C(=O)N(CC)CC)c(=O)c3c2)cc1	.
Cc1cc2ncc(C(=O)/C=C/N(C)C)c(C)n2n1	-5.1
COc1c(C#N)sc2ccccc12	.
COc1ccccc1N(C(C)=O)S(=O)(=O)c1ccc(Cl)cc1	-4.7
Cc1ccc(C(=O)O)cc1-n1c(C)ccc1C	.
CCn1c2ccccc2c2cc(CN3CCN(c4ccccn4)CC3)ccc21	.
O=C(c1ccc2cc[nH]c2c1)N1CCN(c2ncccc2C(F)(F)F)CC1	.
CN(C)CCOC(=O)c1ccc2[nH]c3c(c2c1)CSCC3	.
CC1Cc2ccccc2N1C(=O)c1cccc(COc2ccc(Cl)cc2)c1 (configuration not stated)	.
COc1ccc(/C=C2\SC(=Nc3cc(C)cc(C)c3)NC2=O)c(OC)c1	.
CC(C)(C)C(=O)C1C2CCC1C(O)C2 (configuration not stated)	.
Cc1cc(/C=C2\C(=O)NC(=O)N(c3ccccc3F)C2=O)c(C)n1-c1cc(C(=O)O)cc(C(=O)O)c1	.
CSc1nc2c(=S)[nH]c(=S)[nH]c2s1	-5.5
CCc1ccc(NS(=O)(=O)c2ccc3[nH]cc(C(=O)N4CCCC4)c(=O)c3c2)cc1	-5.9
CN1/C(=C/C=N/O)C(C)(C)c2ccccc21	.
O/N=C1/CCCc2occc21	.
Cc1cc(C)n(-c2ccc(S(N)(=O)=O)cc2)n1	.
SMILES	Ba CapD inh
O=C1Nc2ccc(Br)cc2C1=Nc1ccc(Cl)cc1	.
O=C(Nc1ccccc1)C(C(F)(F)F)C(F)(F)F	-3.6
COc1cc(C2Nc3cc(C)ccc3NC3=C2C(=O)CC(c2ccccc2)C3)cc(OC)c1OC (configuration not stated)	.
CC(C)NC(=O)c1cc2n(n1)C(C(F)(F)F)CC(c1cccs1)N2 (configuration not stated)	.
Cc1ccc(N2C(=O)/C(=C\c3ccc(-c4ccccc4C(=O)O)o3)C(=O)NC2=S)cc1	.
S=C(NCc1ccccc1)N/N=C/c1ccco1	.
Cc1cc(C)n(-c2ccc(C(=O)O)cc2)n1	.
CC1=C(C(=O)OC(C)C)C(c2ccc(C)o2)C2=C(CC(c3cccs3)CC2=O)N1 (configuration not stated)	.
O=C(O)CCCC(=O)Nc1cccc2ccccc12	.
Cc1nc2c3ccccc3n3c(CCCC(=O)O)nnc3n2n1	.
Cc1noc(/C=C/N(C)C)c1S(=O)(=O)N(C)c1ccc(C(C)C)cc1	.
CC(=O)Nc1cc2cc(NC(=O)c3c(-c4c(Cl)cccc4Cl)noc3C)ccc2oc1=O	.
COc1ccc(CCNC(=O)C(F)(F)F)cc1	.
C/C(=N\O)c1ccc2c(c1)CCO2	.
Cc1cc(/C=C2\C(=O)NC(=S)N(c3ccccc3F)C2=O)c(C)n1-c1cc(C(=O)O)cc(C(=O)O)c1	-9.1
Cc1ccc(C)n1-c1ccc(C(=O)O)cc1O	-9
CC(C(=O)O)N1C(=O)/C(=C\c2ccco2)SC1=S (configuration not stated)	-4.9
NS(=O)(=O)c1ccc(CNC(=O)c2ccc(C(=O)N(C3CCCCC3)C3CCCCC3)cc2)cc1	.
CCCNC(=O)c1ccc(CS(=O)(=O)c2ccc(OC)cc2)o1	.
CC1(C)CC(=O)C2=C(C1)Nc1ccc3ccccc3c1C2c1ccco1 (configuration not stated)	.
O=C(O)c1ccc(-c2nc3cc(Cl)ccc3s2)cc1	.
N=C(N)Sc1cn(Cc2ccccc2)c2ccccc12	-4.8
Cn1nc(-c2ccccc2)c(CSc2cccc(Cl)c2Cl)c1Cl	.
Cc1cc(=O)oc(C)c1C(=O)NCc1ccccc1	-3.7
Cc1cc(C)c2c(CC(=O)N(C)C)coc2c1	.
SMILES	Ba CapD inh
CCOC(=O)c1cnc(N2CCc3ccccc3C2)nc1N	-3.88
N#C/C(=C\C=C\c1ccco1)c1nc2c(s1)CCCC2	.
COc1cc(OC)nc(CSc2ccc(NC(=O)CSc3nc(C)cc(C)n3)cc2)n1	.
O=C(O)CCCC(=O)Nc1ccccc1Oc1ccccc1	-2
Cc1cc(C(=O)O)ccc1-c1ccc(/C=C2\SC(=S)NC2=O)o1	-9.4
CCCCn1nnc2sc(-c3ccccc3)cc2c1=O	.
CCOC(=O)c1ccc(N=Cc2ccc(OC(=O)c3ccco3)cc2)cc1	.
Fc1ccccc1C1N(Cc2ccccc2)CCN1Cc1ccccc1	.
Cc1cc(/C=C2\C(=O)NC(=O)N(c3ccc(F)cc3)C2=O)c(C)n1-c1cccc(C(=O)O)c1	.
CNC(=O)c1ccc(-c2nn(C)c(=O)c3ccccc23)cc1	.
O=c1oc(C23CC4CC(CC(C4)C2)C3)ns1	.
CCc1ccc(-c2ccc(C(=O)NCCCOC)cc2)cc1	.
O=C(O)C1Cc2c([nH]c3ccccc23)C(CCc2ccccc2)N1 (configuration not stated)	.
Cc1cc(C)nc(Sc2ccc(OC(C)C)cc2)n1	.
CCOC(=O)C(=O)N1CCCc2ccccc21	.
Cc1n[nH]c(C)c1CC(=O)NCCc1ccccc1	.
CCOC(=O)/C(C#N)=C1/CCCN1	.
CCCNC(=O)c1c(C)cc(=O)oc1C	.
CN1CCC(=C2c3ccccc3CC(=O)c3sccc32)CC1	.
Cc1ccc(N2C(=O)CC(SCC(=O)Nc3ccccc3)C2=O)cc1 (configuration not stated)	.
Cn1ccnc1SC(F)(F)C(=O)c1cnc2ccccn12	.
O=C(CSc1cn(Cc2ccccc2)c2ccccc12)N1CCCC1	.
N#CC1=C(N)OC2=C(C(=O)CCC2)C1c1ccc(OC(=O)c2ccccc2Cl)cc1 (configuration not stated)	.
Cc1ccc(/C=C2/SC(=S)N(C(C)C(=O)O)C2=O)o1 (configuration not stated)	.
Cn1c(CSc2cccs2)nnc1SCC(=O)c1ccccc1	.
SMILES	Ba CapD inh
CC(C(=O)O)N1C(=O)/C(=C/c2ccccc2Cl)SC1=S (configuration not stated)	.
CCOC(=O)c1c(C)oc2ccc(N(C(C)=O)S(=O)(=O)c3ccc(CC)cc3)cc12	.
O=C(/C=C/c1ccccc1)C1(O)CCCCC1	.
CN(C)C=NC(=O)c1sc(S(C)(=O)=O)c2c1CCC=C2	.
C=CCN1C(=O)/C(=C/c2ccco2)C(=O)NC1=S	-4.7
CN(C)/C=C/C(=O)c1ccccc1	-4.9
CN(C)c1cc(C(=O)N2CCN(C(=O)c3ccc(-c4ccccc4)cc3)CC2)nc(N(C)C)n1	.
Cc1noc(/C=C/N(C)C)c1S(=O)(=O)NCCN1CCC(Cc2ccccc2)CC1	.
CCc1ccc(/C=N/n2c(C)nnc2-n2nc(C)cc2C)cc1	.
Cc1ccc(NC(=O)Cn2c3ccccc3c(=O)c3cc([N+](=O)[O-])ccc32)c(C)c1	.
O=C(Cn1c2ccccc2c(=O)c2ccccc21)Nc1ccc(I)cc1	.
CC1(C)CC(=O)C2=C(C1)Nc1[nH]n(-c3ccccc3)c(=O)c1C2c1ccco1 (configuration not stated)	-4.6
COc1ccc(CCNC(=O)C(C(C)C)N2C(=O)c3ccccc3C2=O)cc1 (configuration not stated)	-4.8
CC(=O)c1cnc2cc(C)nn2c1C	.
Cc1ccc(S(=O)(=O)N2CC(=O)c3ccccc3-c3ccccc32)cc1	.
CC1CCc2c(sc(NC(=O)CSc3nnc4ccccn34)c2C#N)C1 (configuration not stated)	.
